Assay results from article PMC8384837, “Expanding the binding specificity for RNA recognition by a PUF domain”.

Tests used:
Assay in all cases: yeast three-hybrid, YBZ-1, SC-Leu-His + 0.5 mM 3-AT, 4 days
Conditions in all cases: tags: N-Gal4 AD-HA kept; label: inside an RPR1-promoter hybrid RNA with tandem MS2 sites; ssRNA
PUM1 PUF domain R1-FAR = PUM1 PUF domain R1-FAR (Homo sapiens, UniProt Q14671 828-1176, S863F;R864A;Q867R)
In short: (§1)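 Pumilio-1 PUF domain libraries, randomized at the three base-contacting residues of each repeat, were co-expressed with matching RNA elements from a centromeric plasmid in strain YBZ-1, which carries a LexA–MS2 coat fusion and a HIS3 reporter. Transformants grew for four days on SC-Leu (input) or on SC-Leu-His + 0.5 mM 3-AT (selection), and the repeat regions were PCR-amplified and Illumina-sequenced. The interaction score is the log change in variant frequency from input to selection. That logarithm is base 2, with a pseudocount of 1 where a variant was absent.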

PUM1 PUF domain R1-GMR = PUM1 PUF domain R1-GMR (Homo sapiens, UniProt Q14671 828-1176, S863G;R864M;Q867R)
In short: as §1

PUM1 PUF domain R5-KGT = PUM1 PUF domain R5-KGT (Homo sapiens, UniProt Q14671 828-1176, C1007K;R1008G;Q1011T)
In short: as §1

PUM1 PUF domain R5-GYL = PUM1 PUF domain R5-GYL (Homo sapiens, UniProt Q14671 828-1176, C1007G;R1008Y;Q1011L)
In short: as §1

PUM1 PUF domain R5-WHR = PUM1 PUF domain R5-WHR (Homo sapiens, UniProt Q14671 828-1176, C1007W;R1008H;Q1011R)
In short: as §1

PUM1 PUF domain R5-RLD = PUM1 PUF domain R5-RLD (Homo sapiens, UniProt Q14671 828-1176, C1007R;R1008L;Q1011D)
In short: as §1

PUM1 PUF domain R8-SFQ = PUM1 PUF domain R8-SFQ (Homo sapiens, UniProt Q14671 828-1176, N1122S;Y1123F)
In short: as §1

PUM1 PUF domain R3-RAC = PUM1 PUF domain R3-RAC (Homo sapiens, UniProt Q14671 828-1176, C935R;R936A;Q939C)
In short: as §1

PUM1 PUF domain R3-RCR = PUM1 PUF domain R3-RCR (Homo sapiens, UniProt Q14671 828-1176, C935R;R936C;Q939R)
In short: as §1

PUM1 PUF domain R4-FGC = PUM1 PUF domain R4-FGC (Homo sapiens, UniProt Q14671 828-1176, N971F;H972G;Q975C)
In short: as §1

PUM1 PUF domain R4-CCG = PUM1 PUF domain R4-CCG (Homo sapiens, UniProt Q14671 828-1176, N971C;H972C;Q975G)
In short: as §1

PUM1 PUF domain R2-RVN = PUM1 PUF domain R2-RVN (Homo sapiens, UniProt Q14671 828-1176, N899R;Y900V;Q903N)
In short: as §1

PUM1 PUF domain R2-EHL = PUM1 PUF domain R2-EHL (Homo sapiens, UniProt Q14671 828-1176, N899E;Y900H;Q903L)
In short: as §1

PUM1 PUF domain R7-RAS = PUM1 PUF domain R7-RAS (Homo sapiens, UniProt Q14671 828-1176, S1079R;N1080A;E1083S)
In short: as §1

PUM1 PUF domain R5-RYG = PUM1 PUF domain R5-RYG (Homo sapiens, UniProt Q14671 828-1176, C1007R;R1008Y;Q1011G)
In short: as §1

PUM1 PUF domain R3-FFL = PUM1 PUF domain R3-FFL (Homo sapiens, UniProt Q14671 828-1176, C935F;R936F;Q939L)
In short: as §1

PUM1 PUF domain R4-LGC = PUM1 PUF domain R4-LGC (Homo sapiens, UniProt Q14671 828-1176, N971L;H972G;Q975C)
In short: as §1

PUM1 PUF domain R6-IWS = target: T1, PUM1 PUF domain R6-IWS (Homo sapiens, UniProt Q14671 828-1176, N1043I;Y1044W;Q1047S)
T1 sequence: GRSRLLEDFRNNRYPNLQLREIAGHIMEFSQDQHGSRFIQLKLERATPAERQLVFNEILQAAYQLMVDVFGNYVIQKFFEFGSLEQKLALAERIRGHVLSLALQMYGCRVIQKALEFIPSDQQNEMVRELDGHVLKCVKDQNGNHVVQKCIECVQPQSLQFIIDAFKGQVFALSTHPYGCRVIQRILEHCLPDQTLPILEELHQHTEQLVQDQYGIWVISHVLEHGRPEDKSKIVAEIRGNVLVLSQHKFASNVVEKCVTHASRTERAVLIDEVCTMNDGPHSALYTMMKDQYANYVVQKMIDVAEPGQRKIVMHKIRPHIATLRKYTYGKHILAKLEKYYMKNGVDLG
In short: as §1

PUM1 PUF domain R5-QKA = PUM1 PUF domain R5-QKA (Homo sapiens, UniProt Q14671 828-1176, C1007Q;R1008K;Q1011A)
In short: as §1

PUM1 PUF domain R5-KRF = PUM1 PUF domain R5-KRF (Homo sapiens, UniProt Q14671 828-1176, C1007K;Q1011F)
In short: as §1

Question: How did the binding signal (PUM1 PUF domain R1-FAR) turn out when “GGCUAGAACUAGUGGAUCCCCCGGCGCCCGGCGGCUCGAGCCCGGGUAAGUGUAAAUUGUCUGCAUGCCGCCGGGCGCCAUGCCUGCAGGUCGACUCUAGAAAACAUG” was run?
Answer: 4.18 log2 enrichment (interaction score)

Question: What about the binding signal (PUM1 PUF domain R1-GMR) of the same sequence?
Answer: 1.96 log2 enrichment (interaction score)

Question: Which results are given for “GGCUAGAACUAGUGGAUCCCCCGGCGCCCGGCGGCUCGAGCCCGGGUAAGUGUAAAUCGUCUGCAUGCCGCCGGGCGCCAUGCCUGCAGGUCGACUCUAGAAAACAUG”?
Answer: binding signal (PUM1 PUF domain R1-FAR): 0.5 log2 enrichment (interaction score); binding signal (PUM1 PUF domain R1-GMR): 3.57 log2 enrichment (interaction score)

Question: “GGCUAGAACUAGUGGAUCCCCCGGCGCCCGGCGGCUCGAGCCCGGGUAAGUGUUAAUAGUCUGCAUGCCGCCGGGCGCCAUGCCUGCAGGUCGACUCUAGAAAACAUG” was tested. Which binding signal (PUM1 PUF domain R5-KGT) did it give?
Answer: 2.93 log2 enrichment (interaction score)

Question: And the binding signal (PUM1 PUF domain R5-GYL)?
Answer: 7.41 log2 enrichment (interaction score)

Question: What about the binding signal (PUM1 PUF domain R5-WHR) of the same sequence?
Answer: 4.76 log2 enrichment (interaction score)

Question: And the binding signal (PUM1 PUF domain R5-RLD)?
Answer: 0.72 log2 enrichment (interaction score)

Question: Which binding signal (PUM1 PUF domain R8-SFQ) does the source give for “GGCUAGAACUAGUGGAUCCCCCGGCGCCCGGCGGCUCGAGCCCGGGUAAGCGUAAAUAGUCUGCAUGCCGCCGGGCGCCAUGCCUGCAGGUCGACUCUAGAAAACAUG” here?
Answer: 2.84 log2 enrichment (interaction score)

Question: How did the binding signal (PUM1 PUF domain R3-RAC) turn out when “GGCUAGAACUAGUGGAUCCCCCGGCGCCCGGCGGCUCGAGCCCGGGUAAGUGUAAUUAGUCUGCAUGCCGCCGGGCGCCAUGCCUGCAGGUCGACUCUAGAAAACAUG” was run?
Answer: 4.24 log2 enrichment (interaction score)

Question: What about the binding signal (PUM1 PUF domain R3-RCR) of the same sequence?
Answer: 2.77 log2 enrichment (interaction score)

Question: “GGCUAGAACUAGUGGAUCCCCCGGCGCCCGGCGGCUCGAGCCCGGGUAAGUGUAUAUAGUCUGCAUGCCGCCGGGCGCCAUGCCUGCAGGUCGACUCUAGAAAACAUG” was tested. Which binding signal (PUM1 PUF domain R4-FGC) did it give?
Answer: 3.05 log2 enrichment (interaction score)

Question: And the binding signal (PUM1 PUF domain R4-CCG)?
Answer: 1.84 log2 enrichment (interaction score)

Question: With “GGCUAGAACUAGUGGAUCCCCCGGCGCCCGGCGGCUCGAGCCCGGGUAAGUGUAAAGAGUCUGCAUGCCGCCGGGCGCCAUGCCUGCAGGUCGACUCUAGAAAACAUG” as the sequence, how does the binding signal (PUM1 PUF domain R2-RVN) read?
Answer: 3.32 log2 enrichment (interaction score)

Question: For “GGCUAGAACUAGUGGAUCCCCCGGCGCCCGGCGGCUCGAGCCCGGGUAAGUGUAAAAAGUCUGCAUGCCGCCGGGCGCCAUGCCUGCAGGUCGACUCUAGAAAACAUG”, which binding signal (PUM1 PUF domain R2-EHL) is on record?
Answer: 3.07 log2 enrichment (interaction score)

Question: “GGCUAGAACUAGUGGAUCCCCCGGCGCCCGGCGGCUCGAGCCCGGGUAAGUUUAAAUAGUCUGCAUGCCGCCGGGCGCCAUGCCUGCAGGUCGACUCUAGAAAACAUG” was tested. Which binding signal (PUM1 PUF domain R7-RAS) did it give?
Answer: 2.46 log2 enrichment (interaction score)

Question: How did the binding signal (PUM1 PUF domain R5-RYG) turn out when “GGCUAGAACUAGUGGAUCCCCCGGCGCCCGGCGGCUCGAGCCCGGGUAAGUGUAAAUAGUCUGCAUGCCGCCGGGCGCCAUGCCUGCAGGUCGACUCUAGAAAACAUG” was run?
Answer: 2.94 log2 enrichment (interaction score)

Question: And the binding signal (PUM1 PUF domain R4-FGC)?
Answer: 1 log2 enrichment (interaction score)

Question: What about the binding signal (PUM1 PUF domain R3-FFL) of the same sequence?
Answer: 3.27 log2 enrichment (interaction score)

Question: And the binding signal (PUM1 PUF domain R4-LGC)?
Answer: 4 log2 enrichment (interaction score)

Question: And the binding signal (PUM1 PUF domain R4-CCG)?
Answer: 2.6 log2 enrichment (interaction score)

Question: And the binding signal (PUM1 PUF domain R6-IWS)?
Answer: 2.75 log2 enrichment (interaction score)

Question: Which results are given for “GGCUAGAACUAGUGGAUCCCCCGGCGCCCGGCGGCUCGAGCCCGGGUAAGUGUACAUAGUCUGCAUGCCGCCGGGCGCCAUGCCUGCAGGUCGACUCUAGAAAACAUG”?
Answer: binding signal (PUM1 PUF domain R4-FGC): 0.93 log2 enrichment (interaction score); binding signal (PUM1 PUF domain R4-CCG): 0.76 log2 enrichment (interaction score)

Question: For “GGCUAGAACUAGUGGAUCCCCCGGCGCCCGGCGGCUCGAGCCCGGGUAAGUGUCAAUAGUCUGCAUGCCGCCGGGCGCCAUGCCUGCAGGUCGACUCUAGAAAACAUG”, which binding signal (PUM1 PUF domain R5-QKA) is on record?
Answer: 2.79 log2 enrichment (interaction score)

Question: What about the binding signal (PUM1 PUF domain R5-KRF) of the same sequence?
Answer: 2.59 log2 enrichment (interaction score)

Question: And the binding signal (PUM1 PUF domain R5-RYG)?
Answer: 5.09 log2 enrichment (interaction score)

Question: And the binding signal (PUM1 PUF domain R5-KGT)?
Answer: 2.31 log2 enrichment (interaction score)

Question: What about the binding signal (PUM1 PUF domain R5-GYL) of the same sequence?
Answer: 0.48 log2 enrichment (interaction score)

Question: What about the binding signal (PUM1 PUF domain R5-WHR) of the same sequence?
Answer: 3.55 log2 enrichment (interaction score)

Question: And the binding signal (PUM1 PUF domain R5-RLD)?
Answer: 2.78 log2 enrichment (interaction score)
